Measurements from ChEMBL document CHEMBL1201862, “PubChem BioAssay data set” (2004).
The campaign covered roughly 400,000 compounds. About 1,900 (0.47%) were called active. Inconclusive results (about 14%) are left out. The rule behind the calls is not given here. Only a selection was taken, and actives are over-represented in it overall.

Biological target: Ataxin-2 (Homo sapiens) (UniProt Q99700)
Assay: qHTS for Inhibitors of ATXN expression.
Assay type: functional

Ataxin-2 (Homo sapiens), sequence (Q99700 whole entry): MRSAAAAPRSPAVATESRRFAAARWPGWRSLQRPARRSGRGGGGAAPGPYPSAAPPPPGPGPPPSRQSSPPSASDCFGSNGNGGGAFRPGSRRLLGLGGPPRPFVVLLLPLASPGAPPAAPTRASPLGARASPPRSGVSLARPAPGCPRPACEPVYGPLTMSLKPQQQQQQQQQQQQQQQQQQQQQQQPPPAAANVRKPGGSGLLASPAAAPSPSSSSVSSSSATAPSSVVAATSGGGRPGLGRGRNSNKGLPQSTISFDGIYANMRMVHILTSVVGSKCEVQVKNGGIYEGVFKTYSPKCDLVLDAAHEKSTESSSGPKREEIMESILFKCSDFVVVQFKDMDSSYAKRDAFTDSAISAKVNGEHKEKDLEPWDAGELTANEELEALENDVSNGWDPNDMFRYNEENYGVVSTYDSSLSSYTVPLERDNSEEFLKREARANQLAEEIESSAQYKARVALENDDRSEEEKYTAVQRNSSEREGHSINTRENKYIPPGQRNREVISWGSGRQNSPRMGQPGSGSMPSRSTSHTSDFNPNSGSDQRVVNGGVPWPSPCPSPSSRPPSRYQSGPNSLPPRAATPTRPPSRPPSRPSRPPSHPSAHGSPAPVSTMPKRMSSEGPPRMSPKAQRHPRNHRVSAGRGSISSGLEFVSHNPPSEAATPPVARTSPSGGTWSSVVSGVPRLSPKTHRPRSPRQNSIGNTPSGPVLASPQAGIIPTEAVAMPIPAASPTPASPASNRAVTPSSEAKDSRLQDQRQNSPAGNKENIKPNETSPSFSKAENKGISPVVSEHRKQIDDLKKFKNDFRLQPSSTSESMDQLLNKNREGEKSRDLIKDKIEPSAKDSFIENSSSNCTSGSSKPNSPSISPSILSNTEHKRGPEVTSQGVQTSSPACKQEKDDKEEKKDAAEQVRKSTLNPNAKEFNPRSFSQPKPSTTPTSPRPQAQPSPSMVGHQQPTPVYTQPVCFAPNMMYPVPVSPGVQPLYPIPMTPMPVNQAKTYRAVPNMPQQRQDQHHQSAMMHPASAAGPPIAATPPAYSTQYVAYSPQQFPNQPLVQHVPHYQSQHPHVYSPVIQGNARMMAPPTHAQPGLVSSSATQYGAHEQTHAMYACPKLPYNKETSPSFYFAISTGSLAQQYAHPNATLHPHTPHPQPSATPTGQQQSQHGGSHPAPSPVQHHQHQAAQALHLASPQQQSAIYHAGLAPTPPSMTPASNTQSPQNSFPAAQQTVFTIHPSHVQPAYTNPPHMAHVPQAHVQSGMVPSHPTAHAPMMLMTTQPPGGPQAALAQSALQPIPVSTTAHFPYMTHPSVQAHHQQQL

Row | Structure (SMILES) | Potency
1 | O=c1ccc2cc(O[C@@H]3O[C@@H](CO)[C@H](O)[C@@H](O)[C@@H]3O)c(O)cc2o1 | inactive
2 | COc1ccc(CC(N)c2csc(NC(=O)Nc3ccccc3Oc3ccccc3)n2)cc1 (stereo not given) | 39.8 µM (active)
3 | COc1ccc(C(c2nnnn2Cc2ccccc2)N2CCC(n3c(O)nc4ccccc43)CC2)cc1 (stereo not given) | 15.8 µM (active)
4 | COC1CCC(OC2CC(C3(C)CCC4(CC(O)C(C)C(C(C)/C=C(\C)C(=O)C(C)CC(C)C(=O)O)O4)O3)OC3(OC(C4OC(O)(CO)C(C)CC4C)CC3C)C2C)OC1C (stereo not given) | 0.562 µM (active)
5 | COc1cccc(C(c2nnnn2C(C)(C)C)N2CCC3(CC2)C(=O)NCN3c2ccccc2)c1OC (stereo not given) | 39.8 µM (active)
6 | CCC(C)NC(=O)c1c(N)n(CC2CCCO2)c2nc3ccccc3nc12 (stereo not given) | inactive
7 | C[C@@H]1O[C@H](O[C@H]2C[C@@H](O)[C@@]3(CO)[C@H]4[C@@H](O)C[C@]5(C)[C@@H](C6=CC(=O)OC6)CC[C@]5(O)[C@H]4CC[C@]3(O)C2)[C@@H](O)[C@H](O)[C@@H]1O | 0.0891 µM (active)
8 | COc1ccccc1N1CCN(C(=O)c2cc3c(-c4ccccc4F)nn(C)c3s2)CC1 | 35.5 µM (active)
9 | C/C(=C\c1ccc(N(C)C)cc1)[N+](=O)[O-] | 22.4 µM (active)
10 | CNCCC(Oc1ccc(C(F)(F)F)cc1)c1ccccc1 (stereo not given) | 31.6 µM (active)
11 | COC(=O)Cn1cc(C=C2C(=O)N(C)C(=O)N(C)C2=O)c2ccccc21 | inactive
12 | CCCCNC(=O)c1c(N)n(CCCOC)c2nc3ccccc3nc12 | inactive
13 | CCCN=C1C(=O)C2=C(C(O)=C1C)N1CC3NC3[C@@]1(OC)C2COC(N)=O (stereo not given in full) | inactive
14 | C[C@H]1CC[C@@H]2[C@@H](C)[C@H]3[C@H](C[C@H]4[C@@H]5CC=C6C[C@@H](O[C@@H]7O[C@H](CO)[C@H](O)[C@H](O[C@@H]8O[C@H](CO)[C@@H](O)[C@H](O)[C@H]8O)[C@H]7O[C@@H]7O[C@@H](C)[C@H](O)[C@@H](O)[C@H]7O)CC[C@]6(C)[C@H]5CC[C@]34C)N2C1 | 22.4 µM (active)
15 | O=C1CN=C(c2ccccc2)c2cc(Cl)ccc2N1Cc1ccc(Cl)cc1 | 28.2 µM (active)
16 | Clc1ccc(COC(Cn2ccnc2)c2ccc(Cl)cc2Cl)cc1 (stereo not given) | 39.8 µM (active)
17 | CCCCN1C(=O)NC(=O)/C(=C(O)\C=C\c2c[nH]c3ccccc23)C1=O | inactive
18 | COc1ccc(C(=O)C2CCCN(Cc3ccc(C)s3)C2)cc1OC (stereo not given) | inactive
19 | CCCCCC[C@H]1C(=O)O[C@H](C)[C@H](NC(=O)c2cccc(NC=O)c2O)C(=O)O[C@@H](C)[C@H]1OC(=O)CC(C)C | inactive
20 | O=C(NCc1ccccc1)c1cccn(Cc2cccc(Cl)c2)c1=O | inactive

Row | Structure (SMILES) | Potency
21 | Cc1cc(=O)oc2cc3c(cc12)CCCN3 | inactive
22 | O=C(COc1ccccc1)N1CCN(CCN2C(=O)c3cccc4cccc(c34)C2=O)CC1 | inactive
23 | CCc1nc2ccc(N3CCN(C)CC3)cc2nc1CC | inactive
24 | CC1(C)OC(c2ccccc2)=C/C(=C/C=C2C(=O)NC(=O)NC2=O)O1 | inactive
25 | Oc1nc2ccccc2n1C1CCN(C(c2cccs2)c2nnnn2Cc2ccccc2)CC1 (stereo not given) | 22.4 µM (active)
26 | C=C(C=O)CC1CC(O)[C@]2(C)OC3CC4OC5C[C@]6(C)O[C@]7(C)CCC8OC9C[C@]%10(C)OC%11C(C)=CC(=O)OC%11CC%10OC9C[C@@H](C)C8OC7CC6O[C@]5(C)CC5OC5C4OC3CC2O1 (stereo not given in full) | 1.26 µM (active)
27 | CN1CC[C@@]2(C)c3cc(O)ccc3N(C)C12 (stereo not given in full) | 28.2 µM (active)
28 | O=C(NC1CCCCC1)N1Cc2cc(-c3ccccc3)ccc2-n2nncc2C1 | 39.8 µM (active)
29 | Clc1cccc(N2Cc3cc(-c4ccccc4)ccc3-n3nncc3C2)c1 | 39.8 µM (active)
30 | O=C1NC(=O)N(CCc2ccc(F)cc2)C(=O)/C1=C/NNC(=O)c1ccncc1 | inactive
31 | C=C1C(=O)O[C@@H]2C[C@@H](C)[C@H]3C=CC(=O)[C@]3(O)C[C@@H]12 | 22.4 µM (active)
32 | CC[C@@H](O)C[C@H]1CCC[C@@]2(C[C@@H]3OC(=O)/C=C/[C@@](C)(O)[C@@H](O)[C@H](C)[C@@H](O)[C@H](OC4CCC(N(C)C)C(C)O4)[C@@H](O)[C@](C)(O)CCCCC/C=C/[C@@H]4CC(C)(C)O[C@@]4(O)C[C@H](O2)[C@H]3C)O1 (stereo not given in full) | 2.99 µM (active)
33 | O=C1NC(=O)N(Cc2ccccc2)C(=O)/C1=C/NNC(=O)c1ccncc1 | inactive
34 | C=C1C(=O)O[C@@H]2C[C@@H](C)[C@@H]3C=CC(=O)[C@@]3(C)[C@@H](O)[C@H]12 | 20 µM (active)
35 | CN(Cc1ccc(OC(F)F)cc1)Cc1nc(O)c2cc(Br)cc(Br)c2n1 | inactive
36 | Cc1ccc(N2C(=O)/C(=C/NCc3ccccn3)C(=O)NC2=S)cc1 | inactive
37 | CCCCCc1nc2c(c(=O)c3ccccc3n2C)c(=O)n1C1CCCCCC1 | 31.6 µM (active)
38 | Cc1cc(=O)oc2cc(OCC(=O)N3CCN(C(C)c4ccccc4)CC3)c(Cl)cc12 (stereo not given) | inactive
39 | COC(=O)c1ccc(C(C(=O)NC2CCCCC2)N(CCN2CCOCC2)C(=O)Cc2cccs2)cc1 (stereo not given) | inactive
40 | Cc1ccc(C(=O)N[C@@H](C)CN2C3=NC[C@H](Cc4ccccc4)N3C[C@H]2Cc2ccc(O)cc2)cc1Br | 22.4 µM (active)
